Some test systems named below: SK-MEL-2 melanoma; EKVX NSCLC; SN12C renal; TK-10 renal; ACHN renal; CAKI-1 renal; A498 renal; CCRF-CEM leukemia; MOLT-4 leukemia; SR leukemia; RPMI-8226 leukemia; OVCAR-8 ovarian; OVCAR-5 ovarian; OVCAR-4 ovarian; SK-OV-3 ovarian; IGROV1 ovarian; OVCAR-3 ovarian; HS 578T breast; NCI/ADR-RES ovarian; UO-31 renal.
Holding throughout (experiment): NCI-60 one-dose screen, 48 h (100 = growth as untreated, 0 = no growth, -100 = all killed)
Holding throughout (conditions): 10 µM unless noted

Compounds without any hit were thinned out: in the full panel of roughly 83,000, 20% have a hit.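 In brief: 96-well plates, 48 h treatment, single concentration, percent growth endpoint.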 Unmarked numbers belong to inactive results. Active and inactive are the calls of the source. How the source made its calls: active means growth percent below 10; inactive means the rest.

On to `Cc1cc(Cl)ccc1NC(=O)Nc1ccc(-c2ccc3c(c2)NC(=O)/C3=C\c2ccc[nH]2)cc1`, for which the growth in the assay on SK-MEL-2 melanoma is 121%; with EKVX NSCLC, 67.5%; in the assay on SN12C renal, 97.6%; in the assay on TK-10 renal, 115%; in the assay on ACHN renal it was 98.8%; in the assay with CAKI-1 renal, 99%. Also, the growth is 119% in the assay with A498 renal; 97.8% in the assay on CCRF-CEM leukemia; 86.2% in the assay on MOLT-4 leukemia; 69.3% in the assay on SR leukemia; 100% with RPMI-8226 leukemia; 104% in the assay with OVCAR-8 ovarian. Further, the growth was 108% in the assay on OVCAR-5 ovarian; 84.7% with OVCAR-4 ovarian; 125% with SK-OV-3 ovarian; 96.2% with IGROV1 ovarian; 119% in the assay on OVCAR-3 ovarian; 102% with HS 578T breast. The growth in the assay on NCI/ADR-RES ovarian is 104%.
On to `Cc1cnc2ccc(Oc3ccccc3-c3ccccc3)nn12`, for which the growth with SK-MEL-2 melanoma was 108%; with EKVX NSCLC it was 100%; in the assay with SN12C renal, 100%; with TK-10 renal, 106%; in the assay on ACHN renal, 105%; in the assay with A498 renal, 116%. The growth was 103% in the assay on CCRF-CEM leukemia; 107% with MOLT-4 leukemia; 89.3% in the assay on SR leukemia; 103% in the assay with OVCAR-8 ovarian; 111% in the assay on OVCAR-5 ovarian; 112% with OVCAR-4 ovarian. Besides, the growth with SK-OV-3 ovarian is 178%; in the assay on IGROV1 ovarian it was 105%; in the assay with HS 578T breast it was 120%; in the assay on NCI/ADR-RES ovarian, 104%.
Regarding `Cc1ccc(C(=O)Nc2cc(-c3ccccc3)cc(C(F)(F)F)c2)cc1C#Cc1cnc2cccnn12`, the growth in the assay with SK-MEL-2 melanoma was 58.7%; in the assay with EKVX NSCLC, 63%; in the assay on SN12C renal, 65.9%; in the assay on TK-10 renal, 79.3%; with ACHN renal, 59.9%; in the assay on CAKI-1 renal, 70.4%. The growth with A498 renal was 133%; in the assay with CCRF-CEM leukemia it was 38.1%; with MOLT-4 leukemia it was 35.5%; with SR leukemia, 44.8%; in the assay on RPMI-8226 leukemia, 36.9%; in the assay on OVCAR-5 ovarian, 85.3%. Moreover, the growth with OVCAR-4 ovarian is 49%; in the assay on SK-OV-3 ovarian, 123%; in the assay with IGROV1 ovarian, 93.1%; in the assay with OVCAR-3 ovarian it was 95.5%; in the assay on HS 578T breast, 85.3%; in the assay on NCI/ADR-RES ovarian, 63.2%.
Consider `Nc1cc(-c2c[nH]c3ccc(Cl)cc23)nc2cc(-c3c[nH]c4ccccc34)nn12`, for which the growth was -45.8% (active) in the assay with SK-MEL-2 melanoma; -23.7% (active) with EKVX NSCLC; 6.54% (active) with SN12C renal; -4.79% (active) in the assay on UO-31 renal; -7.78% (active) in the assay on TK-10 renal; 0.126% (active) in the assay on ACHN renal. Also, the growth with A498 renal is -14% (active); with MOLT-4 leukemia, -27.4% (active); in the assay with SR leukemia, 10.2%; in the assay on RPMI-8226 leukemia it was 0.472% (active); in the assay with OVCAR-8 ovarian it was -4.93% (active); in the assay on OVCAR-5 ovarian, -50.4% (active). Moreover, the growth was 19.8% in the assay with OVCAR-4 ovarian; 5.29% (active) in the assay on SK-OV-3 ovarian; 2.75% (active) in the assay with IGROV1 ovarian; -52.7% (active) with OVCAR-3 ovarian; -3.21% (active) in the assay with HS 578T breast; -3.2% (active) in the assay with NCI/ADR-RES ovarian.
Consider `Cc1cc(C(NC(=O)CCCCCNc2cccc3c2C(=O)N(C2CCC(=O)CC2=O)C3=O)c2cccc(N(C)C)c2)c(O)c2ncccc12` (centres undefined), for which the growth in the assay with SK-MEL-2 melanoma is -1.61% (active); with EKVX NSCLC it was 7.79% (active); with SN12C renal, 10.2%; in the assay with UO-31 renal, 8.84% (active); with TK-10 renal it was 42.4%; with ACHN renal it was 14.7%. Moreover, the growth is 26.9% with A498 renal; -0.125% (active) in the assay on MOLT-4 leukemia; 25.3% in the assay on SR leukemia; 15.6% in the assay with RPMI-8226 leukemia; 2.18% (active) in the assay on OVCAR-8 ovarian; 38.1% in the assay on OVCAR-5 ovarian. In addition, the growth with OVCAR-4 ovarian is 33.2%; with SK-OV-3 ovarian it was -2.15% (active); with IGROV1 ovarian, 1.63% (active); in the assay with OVCAR-3 ovarian, 16.3%; in the assay on HS 578T breast it was 19.6%; in the assay on NCI/ADR-RES ovarian, 50.6%.
Regarding `COc1cc(CNC(=O)C[C@H](C)CCC=C(C)C)ccc1OCc1cn(-c2ccc(Cl)c(Cl)c2)nn1`, the growth in the assay on SK-MEL-2 melanoma is 93.7%; in the assay with EKVX NSCLC, 77.2%; in the assay with SN12C renal it was 38.2%; in the assay with UO-31 renal, 60.8%; in the assay with TK-10 renal, 90.7%; with ACHN renal, 71.5%. Also, the growth with A498 renal was 79.9%; in the assay with MOLT-4 leukemia it was 68.7%; in the assay on SR leukemia it was 27.1%; in the assay on RPMI-8226 leukemia it was 77.6%; in the assay on OVCAR-8 ovarian it was 46.3%; with OVCAR-5 ovarian, 86.4%. The growth with OVCAR-4 ovarian is 53.4%; with SK-OV-3 ovarian it was 99%; in the assay on IGROV1 ovarian it was 83.1%; in the assay with OVCAR-3 ovarian, 60.1%; in the assay with HS 578T breast, 57%; in the assay on NCI/ADR-RES ovarian, 36.5%.
As to `COc1cccc(C(N)=Nc2ccc(OCCCCCCCCn3cncn3)cc2)c1`, the growth is 14% with SK-MEL-2 melanoma; 37.4% in the assay on EKVX NSCLC; 20.6% in the assay on SN12C renal; 57% in the assay with TK-10 renal; 28% in the assay with ACHN renal; 40.3% with CAKI-1 renal. Moreover, the growth in the assay on A498 renal was 94.3%; in the assay on CCRF-CEM leukemia, 16.4%; with MOLT-4 leukemia it was 16.8%; in the assay on SR leukemia, 10.4%; in the assay with RPMI-8226 leukemia, 14.2%; with OVCAR-5 ovarian, 29.6%. Besides, the growth was 55.5% in the assay with OVCAR-4 ovarian, 41.7% in the assay on SK-OV-3 ovarian, 27.3% in the assay with IGROV1 ovarian and 37.2% with HS 578T breast.
`CCCn1c(NC(=O)c2cccc(C(N)=O)c2)nc2cc(CN3CCCCC3)ccc21`: the growth with SK-MEL-2 melanoma is 115%; in the assay on EKVX NSCLC, 100%; in the assay with SN12C renal, 89%; with UO-31 renal, 67.5%; in the assay on TK-10 renal, 92.6%; in the assay with ACHN renal it was 77.8%. Moreover, the growth in the assay on A498 renal is 170%; in the assay with MOLT-4 leukemia, 94.8%; with SR leukemia, 41.5%; in the assay on OVCAR-8 ovarian it was 117%; with OVCAR-5 ovarian it was 99%; in the assay with OVCAR-4 ovarian, 90.2%. For the same compound, the growth was 83.4% in the assay on SK-OV-3 ovarian; 88.5% in the assay on IGROV1 ovarian; 101% with OVCAR-3 ovarian; 119% with HS 578T breast; 114% in the assay with NCI/ADR-RES ovarian.
On to `Clc1ccc(-c2nc3c4c(-c5ccccc5)c(-c5ccccc5)n(Cc5ccccc5)c4ncn3n2)cc1`, for which the growth in the assay on SK-MEL-2 melanoma was -10.4% (active); in the assay on EKVX NSCLC, 2.2% (active); with SN12C renal it was 0.356% (active); in the assay with TK-10 renal, 24.1%; with ACHN renal, -4.9% (active); in the assay on CAKI-1 renal, -20.1% (active). Also, the growth in the assay with A498 renal is -17.4% (active); in the assay on CCRF-CEM leukemia, -2.09% (active); in the assay on MOLT-4 leukemia, -5.99% (active); in the assay with SR leukemia, 5.49% (active); in the assay on RPMI-8226 leukemia, -34.7% (active); in the assay on OVCAR-8 ovarian, 11.6%. Moreover, the growth is 16.6% in the assay on OVCAR-5 ovarian; 16.4% in the assay with OVCAR-4 ovarian; -10.2% (active) in the assay with SK-OV-3 ovarian; 16.1% with IGROV1 ovarian; 14.7% in the assay with OVCAR-3 ovarian; -8.15% (active) in the assay with HS 578T breast. Also, the growth in the assay on NCI/ADR-RES ovarian is 70.9%.
